Hits are enriched below; roughly 4.3% of the tested compounds scored in any of these assays.
Giardia kill: Small Molecules that selectively kill Giardia lamblia: qHTS | Giardia lamblia trophozoite viability | activity change, % at 7.66 µM, hits read low | 340,000 tested, 0.15% active; in the data active means activity change below about -80%; inconclusive means between about -30% and that limit;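 further: parasites exposed to compound for two days anaerobically before the ATP read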
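Giardia trophozoites, 100 cells per well, were exposed to compounds for 48 hrs at 37 deg C under anaerobic conditions; viability was then read as ATP content by bioluminescence after 15-30 min at room temperature.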
MCF10A rerep: A quantitative high throughput screen for small molecules that induce DNA re-replication in MCF 10a normal breast cells | MCF 10A DNA re-replication, Hoechst nuclear intensity, 48 h | Potency, µM (top dose mostly 46.1 µM), actives largely listed as activators | 350,000 tested, 2.9% active | AID 624296, 2012; further: nearly all actives have a fitted effect of over 50% in size
uPA surface inh: qHTS for Inhibitors of Cell Surface uPA Generation. cell surface uPA generation assay, qHTS. Potency, µM (highest dose often 38.3 µM), most hits filed as inhibitors. 330,000 tested, 0.31% active. AID 540303, 2011; active means well fitted inhibition curve with a large enough effect; inconclusive means small, poorly fitted or top-dose-only effect; inactive means no such curve, though single readings can be large or run the other way; tested in mouse RAW 264.7 cells; further: nearly all actives have a fitted effect of over 55% in size
SW480 rereplic: A quantitative high throughput screen for small molecules that induce DNA re-replication in SW480 colon adenocarcinoma cells; SW480 DNA re-replication, Hoechst DNA content imaging, 48 h; Potency, µM (top dose mostly 46.1 µM), actives largely listed as activators; 340,000 tested, 1.8% active; further: nearly all actives have a fitted effect of over 55% in size
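DNA re-replication was detected as more nuclei of elevated Hoechst intensity after 48 hr exposure to compound (23 nL pinned per well of 250 cells).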
Of the large screens only hits and unclear results are named; the others gave an inactive call. Unless noted, the call rests on the fitted dose curve; in most records, active means well fitted activation curve with a large enough effect; inconclusive means small, poorly fitted or top-dose-only effect; inactive means no such curve, though single readings can be large or run the other way.

C=C1C(=O)C23C(O)C1CCC2C12CCCC(C)(COC(C)=O)C1C(O)C3(O)OC2 (centres undefined)	MCF10A rerep 0.73µM, SW480 rereplic inconclusive
COc1ccc(NC(=O)c2ccc(C(=O)Nc3ccc(OC)cc3OC)cc2)c(OC)c1	SW480 rereplic 5.17µM
N=C1/C(=C/c2cccs2)C(=O)N=C2SN=C(SCc3ccccc3)N12	MCF10A rerep inconclusive
CN1C=CC(=O)[C@@H](O)[C@H]1c1ccccc1Br	none
Cc1ccc(CN(CC(=O)N/N=C/c2ccco2)S(=O)(=O)c2ccc(C)cc2)cc1	none
Cc1ccc(Nc2c(-c3ccccn3)nc3cccc(C)n23)cc1	MCF10A rerep inconclusive
Cc1ccc(/C=C\c2nccc3c2[nH]c2ccccc23)cc1	Giardia kill inconclusive, MCF10A rerep 9.2µM, SW480 rereplic 20.6µM
Cc1ccccc1NC(=S)N/N=C1\CC(C)(C)Oc2ccc(O)cc21	none
O=C(Cc1ccc2c(c1)OCO2)NN=Cc1ccc([N+](=O)[O-])o1	Giardia kill -102, MCF10A rerep inconclusive, SW480 rereplic 18µM
O=c1[nH]c(Nc2ccccc2)cc2ccccc12	MCF10A rerep 13µM
Cc1ccc(-n2cc(CNCCN3CCOC3=O)c(-c3ccc(F)cc3)n2)cc1	none
N#C/C(=C\c1ccccc1OCc1ccc(C(=O)O)cc1)C(=O)Nc1ccc(O)cc1	MCF10A rerep 23µM
O=C(CC1(O)C(=O)Nc2ccccc21)c1cccc(-n2cccc2)c1 (centres undefined)	MCF10A rerep 1.46µM, SW480 rereplic inconclusive
Cc1[nH]c2ccc(C(=O)OC(C)C(=O)NCc3ccccc3)cc2c1C (centres undefined)	MCF10A rerep 15µM, SW480 rereplic inconclusive
COc1cccc(NC(=O)Cc2nnc(SCC(=O)NC3CCCCC3)n2C)c1	none
COc1ccc(C2/C=C\CN(CC(C)C)C(C)C(=O)N2Cc2ccc(F)cc2)cc1 (centres undefined)	none (no result: MCF10A rerep, uPA surface inh, SW480 rereplic)
S=C1NC2(CCCCC2)Nc2ccccc21	none
CCN(CC)CCN1C(=O)/C(=C\c2ccc(Cl)c([N+](=O)[O-])c2)SC1=Nc1ccc(OC)cc1	MCF10A rerep inconclusive, SW480 rereplic 3.7µM
COc1ccc(C(=O)Nc2cccc3c2CCCC3)cc1	MCF10A rerep 13µM, uPA surface inh inconclusive, SW480 rereplic inconclusive
Cc1ccc(C(=O)NC2c3ccccc3-c3ccccc32)cc1	SW480 rereplic 13µM
N#CC1(NC(=O)CN2C(=O)NC(Cc3c[nH]c4ccccc34)C2=O)CCCCC1 (centres undefined)	none
[O-][n+]1c2ccccc2c2n1CCN=C2c1ccc(Cl)cc1	Giardia kill -84
COc1ccc(N2CCN(C(=O)COC(=O)c3ccc(OC(F)F)cc3)CC2)cc1	none
CN1C(=O)C(O)(CC(=O)c2cccc(-n3cccc3)c2)c2ccccc21 (centres undefined)	Giardia kill inconclusive (no result: uPA surface inh)
N#CC1(NC(=O)Cn2cc(C(F)(F)F)cc(Cl)c2=O)CCCCC1	none
CCO/C=C/C(O)(CNC(=O)c1ccc(C(C)(C)C)cc1)C(F)(F)F (centres undefined)	MCF10A rerep inconclusive, SW480 rereplic inconclusive
COc1ccc2[nH]c3c(c2c1)CCN1C(=O)C(CC(=O)NC/C=C(\C)CCC=C(C)C)C[C@H](C(=O)N2CCOCC2)[C@@]31CCC1CCCC1 (some centres undefined)	none
COc1ccc(Nc2nc(C)nc3c2oc2ccccc23)c(OC)c1	MCF10A rerep 14.6µM, SW480 rereplic inconclusive
CN(C)CCNC(=O)c1ccc2c(=O)n(Cc3ccc(Cl)cc3)c(=S)[nH]c2c1	MCF10A rerep inconclusive, SW480 rereplic 23µM
Cc1ccc(-c2nn3c(C)nnc3c3ccccc23)cc1S(=O)(=O)NC(C)(C)CO	MCF10A rerep 11.2µM
Cc1cc(Cl)n2c(nc3ccccc32)c1C#N	MCF10A rerep inconclusive, SW480 rereplic 21µM
O=C(CC1(O)C(=O)N(Cc2ccccc2Cl)c2ccccc21)c1ccco1 (centres undefined)	MCF10A rerep inconclusive, SW480 rereplic 18µM
O=S(=O)(c1ccc(Br)cc1F)N1CCCCC1CCO (centres undefined)	none
C=CCc1cccc2cc(C(=O)N3CCN(C(=O)c4ccco4)CC3)c(=O)oc12	MCF10A rerep 13µM, SW480 rereplic inconclusive
Cc1ccc(-c2cc(C(=O)N3CCN(c4ccc(O)cc4)CC3)c3ccccc3n2)cc1	uPA surface inh 10µM
COc1cc(C(=O)Nc2ccc(N3CCN(C(=O)c4ccc(C)cc4)CC3)cc2)cc(OC)c1OC	none
O=C(COc1ccccc1)N/N=C/c1ccc2c(c1)OCO2	MCF10A rerep inconclusive, SW480 rereplic inconclusive
ClCc1nc2ccccc2c2ccccc12	MCF10A rerep inconclusive, SW480 rereplic 18µM
CC12CCC(O)CC1=CCC1C2CCC2(C)c3[nH]ncc3CC12 (centres undefined)	MCF10A rerep 15µM, SW480 rereplic inconclusive
Cc1cc(/C=C2\SC(N)=NC2=O)c(C)n1-c1ccccc1	none
CCc1nc2ccc(C(=O)NCc3ccco3)cc2nc1CC	none
C=CC(C)(C)c1c2occc2c(O)c2ccc(=O)oc12	MCF10A rerep inconclusive, SW480 rereplic inconclusive
CCCc1nc([N+](=O)[O-])c(S(=O)(=O)c2ccccc2)n1CC(C)C	MCF10A rerep inconclusive, SW480 rereplic inconclusive
O=C1OCCN1C(=O)[C@H]1[C@H](c2ccc(F)cc2)C(c2ccc(F)cc2)=NN1c1ccc(Br)cc1	MCF10A rerep inconclusive, SW480 rereplic inconclusive
COc1cc2c(c(OC)c1OC)-c1ccc(NC(=O)c3ccc(F)cc3)c(=O)cc1[C@@H](NC(C)=O)CC2	MCF10A rerep 3.3µM, uPA surface inh inconclusive, SW480 rereplic inconclusive
Cc1nc(-c2ccc(F)cc2)c(CC(=O)N(C)CC(=O)Nc2ccc(Cl)c(C(F)(F)F)c2)s1	MCF10A rerep inconclusive, SW480 rereplic inconclusive
CS(=O)(=O)c1nc(S(=O)(=O)c2ccc(Cl)cc2)c(N2CCC(O)CC2)s1	uPA surface inh inconclusive
O=C(Nc1cccc(N2C(=O)C3C4C=CC(C4)C3C2=O)c1)c1cccs1 (centres undefined)	MCF10A rerep 0.82µM
COc1ccc(CCN(C)C(=S)Nc2cccc(C)c2)cc1OC	none
O=C1C(c2ccccc2)=[N+]([O-])c2ccccc21	MCF10A rerep inconclusive, uPA surface inh inconclusive, SW480 rereplic inconclusive
CC(C)[C@H](NC(=O)c1cccc(CN(Cc2ccccc2)C(=O)c2ccccc2)c1)C(=O)O	none
O=C(COc1ccc(C(=O)c2ccccc2)cc1)NCc1ccc(F)cc1	MCF10A rerep 4.1µM, SW480 rereplic 7.3µM
COc1ccc2c(c1)c(/C=N/Nc1nc3ccccc3[nH]1)c(C)n2C	MCF10A rerep 21µM, SW480 rereplic inconclusive
COc1ccc(CNC(=O)Nc2ccc(OC)cc2)cc1	MCF10A rerep 18µM, SW480 rereplic inconclusive
O=C1/C(=C/c2ccncc2)CCC/C1=C\c1ccncc1	Giardia kill inconclusive, MCF10A rerep 3.7µM, SW480 rereplic 2.6µM
COc1ccc(CCN2C(=O)CSC2=Nc2ccc(C)cc2C)cc1OC	none
Cc1cc(/C=N/NC(=O)c2ccccc2F)c(C)n1-c1ccccc1	uPA surface inh inconclusive
CN(C)CCN1C(=O)c2ccccc2N(C)c2ccccc21	none (no result: Giardia kill, uPA surface inh)
Cc1cc(C(=O)N/N=C/c2ccc(-c3ccc([N+](=O)[O-])cc3Cl)o2)n[nH]1	MCF10A rerep 18µM, SW480 rereplic 18µM
O=C/C(=C\Nc1ccc(Cl)cn1)c1nc2ccccc2o1	MCF10A rerep inconclusive
CSc1ccc(CN(C)C(=O)COc2ccc(C(=O)c3ccccc3)cc2)cc1	MCF10A rerep 13µM, uPA surface inh inconclusive, SW480 rereplic inconclusive
CCOC(=O)c1nnn(-c2nonc2N)c1-c1ccc(Br)cc1	MCF10A rerep 0.65µM, uPA surface inh inconclusive
CC(=O)N1CC(C)Sc2ccc(S(=O)(=O)NCCc3cccc(C)c3)cc21 (centres undefined)	Giardia kill inconclusive
COc1ccc(COc2cc(-c3cccc(OC)c3)nc3ccc(NC(=O)C(C)C)cc23)cc1	MCF10A rerep inconclusive, SW480 rereplic 15µM
CCOC(=O)C1(CCC(C)C)CC(CSc2nc3ccccc3[nH]2)OC1=O (centres undefined)	MCF10A rerep 6.5µM
